Source: the supplement of paper PMC7366291
Structures can show the parent of a compound that is named as a salt. ± gives the standard deviation of the averaged measurements.

Tested on: Danio rerio Tg(wt1b:EGFP) embryo, pronephros
Assay: pronephric angle neck segment to proximal convoluted tubule (mean of left and right), fold change vs DMSO control; higher = larger pronephric angle
Conditions: 25 µM; exposure: 24-48 hpf
How it was run: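 Dechorionated Tg(wt1b:EGFP) zebrafish embryos were exposed to 25 μM compound in 0.5% DMSO, HEPES-buffered E3 with 0.003% PTU, from 24 to 48 hpf at 28.5°C. Pronephroi were imaged dorsally in agarose-filled 96-well plates (470 nm, 10 z-slices). On maximum projections, 16 reference points were set manually in Fiji and a macro computed distances and angles. Values more than 2 SD from the feature mean were excluded. Each feature is a fold change relative to the mean of same-day DMSO controls.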

| SMILES | pronephric angle neck segment |
| --- | --- |
| CC(C)(C)NC[C@H](O)COc1cccc2c1CCCC2=O [(-) -Levobunolol hydrochloride] | 0.944 ± 0.052 |
| C#C[C@]1(O)CC[C@H]2[C@@H]3CCC4=CC(=O)CC[C@@H]4[C@H]3CC[C@@]21C [Norethindrone] | 1 ± 0.022 |
| C[N+]1(CCCCC[N+]2(C)CCCC2)CCCC1 [Pentolinium bitartrate] | 1.05 ± 0.052 |
| CO[C@@H]1[C@@H](OC(N)=O)[C@@H](O)[C@H](Oc2ccc3c(O)c(NC(=O)c4ccc(O)c(CC=C(C)C)c4)c(=O)oc3c2C)OC1(C)C [Novobiocin sodium salt] | 0.9784 ± 0.0046 |
| C[C@@H](O[C@H]1OCCN(Cc2n[nH]c(=O)[nH]2)[C@H]1c1ccc(F)cc1)c1cc(C(F)(F)F)cc(C(F)(F)F)c1 [Aprepitant] | 1.05 ± 0.059 |
| O=C(OCC(O)CO)c1ccccc1Nc1ccnc2cc(Cl)ccc12 (stereo not given) [Glafenine hydrochloride] | 1.02 ± 0.017 |
| CC(C)NC[C@H](O)COc1ccc(CC(N)=O)cc1 [(S)-(-)-Atenolol] | 0.959 ± 0.08 |
| NS(=O)(=O)c1cc(C(=O)O)c(NCc2ccco2)cc1Cl [Furosemide] | 1.015 ± 0.01 |
| N=C(N)NCc1cccc(I)c1 [Iobenguane sulfate] | 1.02 ± 0.035 |
| O=C(c1ccccc1)c1ccc2n1CCC2C(=O)O (stereo not given) [Ketorolac tromethamine] | 1.04 ± 0.025 |
| Cc1ncc([N+](=O)[O-])n1CC(C)O (stereo not given) [Secnidazole] | 0.9777 ± 0.0024 |
| CC1(C)S[C@@H]2[C@H](NC(=O)Cc3ccccc3)C(=O)N2[C@H]1C(=O)O [Benzylpenicillin sodium] | 1.017 ± 0.0055 |
| CC(C)(C)NC(=O)[C@H]1CC[C@H]2[C@@H]3CC[C@H]4NC(=O)C=C[C@]4(C)[C@H]3CC[C@]12C [Finasteride] | 1.04 ± 0.023 |
| CN(C)CCCN1c2ccccc2Sc2ccc(Cl)cc21 [Chlorpromazine hydrochloride] | 0.974 ± 0.024 |
| CO[C@H]1/C=C/O[C@@]2(C)Oc3c(C)c(O)c4c(c3C2=O)C2=NC3(CCN(CC(C)C)CC3)NC2=C(NC(=O)/C(C)=C\C=C\[C@H](C)[C@H](O)[C@@H](C)[C@@H](O)[C@@H](C)[C@H](OC(C)=O)[C@@H]1C)C4=O [Rifabutin] | 1.06 ± 0.011 |
| Clc1ccc(Nc2nnc(Cc3ccncc3)c3ccccc23)cc1 [Vatalanib] | 1.02 ± 0.046 |
| COc1ccccc1OCC(O)CN1CCN(CC(=O)Nc2c(C)cccc2C)CC1 (stereo not given) [Ranolazine] | 1.01 ± 0.029 |
| NCCNCCNCCNCCN [Tetraethylenepentamine pentahydrochloride] | 1.02 ± 0.049 |
| CCN(CC)C(C)CN1c2ccccc2Sc2ccccc21 (stereo not given) [Ethopropazine hydrochloride] | 1 ± 0.029 |
| CC(c1cc2ccccc2s1)N(O)C(N)=O (stereo not given) [Zileuton] | 1.11 ± 0.072 |

| SMILES | pronephric angle neck segment |
| --- | --- |
| CCN(CC)C(=O)C1(c2ccccc2)CC1CN (stereo not given) [Milnacipran hydrochloride] | 0.9653 ± 0.008 |
| CCN(CC)CCNC(=O)c1cc(S(C)(=O)=O)ccc1OC [Tiapride hydrochloride] | 1.036 ± 0.0056 |
| COc1c2occc2c(OC)c2c(=O)cc(C)oc12 [Khellin] | 1.03 ± 0.0013 |
| CCCNCC(O)COc1ccccc1C(=O)CCc1ccccc1 (stereo not given) [Propafenone hydrochloride] | 1.13 ± 0.035 |
| C[C@H](O)C(=O)Nc1c(I)c(C(=O)NC(CO)CO)c(I)c(C(=O)NC(CO)CO)c1I [Iopamidol] | 1.01 ± 0.038 |
| Nc1nc(N)nc(-c2cc(Cl)ccc2Cl)n1 [Irsogladine maleate] | 1.07 ± 0.029 |
| CC(C)Oc1ccc2c(=O)c(-c3ccccc3)coc2c1 [Ipriflavone] | 1.06 ± 0.028 |
| CN1CCCN(C(c2ccccc2)c2ccc(Cl)cc2)CC1 (stereo not given) [Homochlorcyclizine dihydrochloride] | 1.013 ± 0.0017 |
| Clc1ccc(CCC(Cn2ccnc2)Sc2c(Cl)cccc2Cl)cc1 (stereo not given) [Butoconazole nitrate] | 1.25 ± 0.056 |
| CCC(=O)OCC(=O)[C@@]1(OC(=O)CC)[C@H](C)C[C@H]2[C@H]3[C@H]([C@@H](O)C[C@@]21C)[C@@]1(C)C=CC(=O)C=C1C[C@H]3Cl [Alclometasone dipropionate] | 1.0427 ± 2.1e-05 |
| CCCN[C@H]1CCc2nc(N)sc2C1 [Pramipexole dihydrochloride] | 1.01 ± 0.046 |
| C#C[C@]1(OC(C)=O)CC[C@H]2[C@@H]3CCC4=C[C@@H](OC(C)=O)CC[C@@H]4[C@H]3CC[C@@]21C [Ethynodiol diacetate] | 1.13 ± 0.057 |
| NC(=O)N1c2ccccc2C=Cc2ccccc21 [Carbamazepine] | 0.955 ± 0.025 |
| CC(C)(C)NC[C@H](O)COc1nsnc1N1CCOCC1 [Timolol maleate salt] | 0.9989 ± 0.0023 |
| CC(C)C(=O)OCC(=O)[C@@]12O[C@H](C3CCCCC3)O[C@@H]1C[C@H]1[C@@H]3CCC4=CC(=O)C=C[C@]4(C)[C@H]3[C@@H](O)C[C@@]12C [Ciclesonide] | 1.06 ± 0.066 |
| C#C[C@]1(O)CC[C@H]2[C@@H]3[C@H](C)CC4=C(CCC(=O)C4)[C@H]3CC[C@@]21C [Tibolone] | 0.924 ± 0.078 |
| CCCCC1(COC(=O)CCC(=O)O)C(=O)N(c2ccccc2)N(c2ccccc2)C1=O [Suxibuzone] | 0.992 ± 0.016 |
| CC(=O)CCCCn1c(=O)c2c(ncn2C)n(C)c1=O [Pentoxifylline] | 0.752 ± 0.033 |
| CCOC(=O)C1=C(C)NC(C)=C(C(=O)OCC)C1c1ccccc1/C=C/C(=O)OC(C)(C)C [Lacidipine] | 1.11 ± 0.073 |
| C=CCN1CCCC1CNC(=O)c1cc2nn[nH]c2cc1OC (stereo not given) [Alizapride hydrochloride] | 1.02 ± 0.049 |
